# Laboratory results published in PubChem BioAssay (NCI).
# About 83,000 compounds went through this panel and 20% of them were active in at least one assay; those are over-represented in the sample as a whole.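 Negative percent growth values reflect cell death: -40 means 40% of the cells present at the start died, and -100 means all died.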 Values without a mark were called inactive. Active and inactive are the calls of the source. Rule for the calls: active = growth percent below 10; inactive = the rest.
# Tests used:
# Test in all cases: NCI-60 one-dose screen, 48 h (100 = growth as untreated, 0 = no growth, -100 = all killed)
# Conditions in all cases: 10 µM unless noted
# DU-145 prostate = tested on: DU-145 prostate
# K-562 leukemia = tested on: K-562 leukemia
# MALME-3M melanoma = tested on: MALME-3M melanoma
# MDA-MB-231 breast = tested on: MDA-MB-231 breast
# RXF 393 renal = tested on: RXF 393 renal
# SF-268 CNS = tested on: SF-268 CNS
# SF-295 CNS = tested on: SF-295 CNS
# SF-539 CNS = tested on: SF-539 CNS
# UACC-257 melanoma = tested on: UACC-257 melanoma
# M14 melanoma = tested on: M14 melanoma
# HCT-15 colon = tested on: HCT-15 colon
# HT29 colon = tested on: HT29 colon
# SNB-75 CNS = tested on: SNB-75 CNS
# SNB-19 CNS = tested on: SNB-19 CNS
# U251 CNS = tested on: U251 CNS
# PC-3 prostate = tested on: PC-3 prostate
# SK-MEL-5 melanoma = tested on: SK-MEL-5 melanoma
# UACC-62 melanoma = tested on: UACC-62 melanoma
# LOX IMVI melanoma = tested on: LOX IMVI melanoma
# SK-MEL-28 melanoma = tested on: SK-MEL-28 melanoma
SMILES,growth (DU-145 prostate),growth (K-562 leukemia),growth (MALME-3M melanoma),growth (MDA-MB-231 breast),growth (RXF 393 renal),growth (SF-268 CNS),growth (SF-295 CNS),growth (SF-539 CNS),growth (UACC-257 melanoma),growth (M14 melanoma),growth (HCT-15 colon),growth (HT29 colon),growth (SNB-75 CNS),growth (SNB-19 CNS),growth (U251 CNS),growth (PC-3 prostate),growth (SK-MEL-5 melanoma),growth (UACC-62 melanoma),growth (LOX IMVI melanoma),growth (SK-MEL-28 melanoma)
COc1ccc2c(c1)O/C(=C/c1ccc(OCC(=O)c3ccccc3)cc1)C2=O,118%,80.7%,96.3%,84.4%,109%,117%,137%,107%,125%,99.3%,111%,110%,120%,108%,108%,96.2%,125%,96.3%,108%,132%
CCN(CC)CCN1CC(O)=C(c2nc(-c3ccc(Cl)cc3)cs2)C1=N,66.4%,1.62% (active),-44.3% (active),12.6%,25%,4.19% (active),24%,-69.8% (active),-38.4% (active),-57.1% (active),-13.4% (active),-18.1% (active),46.7%,66.3%,-48.2% (active),76%,-1.71% (active),-81.4% (active),-61.4% (active),-66.7% (active)
COc1ccc2c(c1)C(=O)/C(=C/c1cccc(OCC(=O)Nc3nc(C)c(C)s3)c1)O2,-76.3% (active),-72.2% (active),-58% (active),-25.1% (active),-57.2% (active),-45.5% (active),-82.7% (active),-80.6% (active),37%,-44.4% (active),12.3%,-82.2% (active),-95.3% (active),80.6%,0% (active),-85.4% (active),40.4%,47.1%,-63.9% (active),11.2%
C[n+]1cccc(CC(=O)NO)c1,109%,94.4%,104%,100%,106%,104%,113%,90.9%,67.7%,99.2%,112%,99.7%,92.6%,102%,87.6%,95.5%,96.4%,92.9%,98%,113%
Cc1cc(NCc2cc(Nc3ccnc4cc(Cl)ccc34)ccc2F)nc(N2CCOCC2)n1,23.8%,4.21% (active),-0.307% (active),19.1%,-3.51% (active),42.4%,-71.6% (active),-29.4% (active),50.8%,-22.9% (active),12.4%,8.57% (active),-22.2% (active),56.1%,-48% (active),37.5%,28.4%,4.01% (active),-78.4% (active),5.36% (active)
Cc1c(C(=O)OC(=NC2CCCCC2)NC2CCCCC2)sc2c1c(=O)nc1c(C#N)n[nH]n12,110%,82.7%,113%,113%,99.2%,106%,109%,104%,102%,103%,114%,96.2%,89.9%,109%,107%,118%,110%,106%,94.8%,100%
Cn1c2c(c3ccc(Cl)c(Cl)c31)C(C#N)C1(CCNCC1)NC2=O (stereo not given),69.1%,26.1%,58.1%,42.2%,25.9%,48.6%,58.3%,56.8%,39.9%,16.1%,47.2%,9.42% (active),22.2%,57.2%,47.7%,20.5%,59.6%,-46.5% (active),14.2%,-81.4% (active)
CC/C=C/C/C=C/C/C=C/C/C=C/C/C=C/C/C=C/CCC(=O)Nc1ccn([C@@H]2O[C@H](CO)[C@@H](O)C2(F)F)c(=O)n1,13.8%,38.4%,64.3%,54.9%,24.9%,19.1%,16.2%,7.06% (active),48.2%,-22.7% (active),41.7%,36.4%,37.4%,7.11% (active),22.4%,41%,31.3%,-12.3% (active),-49.9% (active),74.9%
C[n+]1cc2c3c(ccc2c2ccc4cc5c(cc4c21)OCO5)OCO3,-94.4% (active),-5.22% (active),-76.9% (active),-76.2% (active),-77.1% (active),-93.1% (active),-63.1% (active),-71.8% (active),-87.6% (active),-76.8% (active),-81.2% (active),-84.9% (active),-78.8% (active),-87.1% (active),-82.2% (active),-72.8% (active),-99.4% (active),-66.7% (active),-73.9% (active),-92.1% (active)
CNC(=O)CCN1CCN(CC/C=C2\c3ccccc3Sc3ccc(Cl)cc32)CC1,90.5%,32.4%,98%,102%,21.6%,77.5%,98.5%,97.3%,-30.9% (active),81.3%,63.2%,58.2%,74.3%,98.6%,77.8%,8.82% (active),79.6%,60.4%,72%,-51.5% (active)
COc1cc(-c2nn(-c3ccccc3)cc2-c2ccnc(NCCNS(=O)(=O)c3ccc(Cl)cc3)n2)ccc1Cl,50.7%,27.7%,70%,53.5%,34.9%,41.2%,30.6%,60.3%,34.8%,24.3%,30.3%,11.3%,49.1%,49.9%,28.4%,18.3%,32.6%,41%,32.3%,49.2%
CC(=O)N1N=C(c2ccc(Nc3nc(Nc4ccc(F)cc4)nc(Nc4ccc(F)cc4)n3)cc2)CC1c1cccc([N+](=O)[O-])c1 (stereo not given),106%,76.7%,91.3%,84.6%,81.4%,103%,482%,92.9%,115%,94.1%,91.7%,48.5%,21.8%,92.5%,86.7%,70.9%,78.8%,92.6%,87.9%,74.4%
Nc1n[nH]c(-c2cc(Cl)ccc2O)c1-c1ccccc1,106%,67.9%,82.2%,78%,86.4%,92.3%,102%,94.6%,98.5%,93.8%,78.5%,102%,86%,102%,89.2%,81%,92.2%,66.6%,79.6%,122%
